Data from PubChem BioAssay (NCI).
Compounds without any hit were thinned out: in the full panel of roughly 79,000, 15% have a hit. A number with no mark means an inactive call. Active and inactive are the calls of the source. No stated cut-off is given here; in the data, active means growth inhibition above about 70%; inactive means the rest.

Key:
[1] = NCI Yeast Anticancer Drug Screen. Data for the rad50 strain (AID 155);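 further: 0% = growth of vehicle-only cultures of the same strain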; conditions: S. cerevisiae rad50 strain growth inhibition; at 50.0 µM; active compounds read high
Outline: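 Compounds were tested on a yeast strain with an engineered DNA damage repair alteration; the reported value is growth inhibition normalised to vehicle treatment.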

[2] = NCI Yeast Anticancer Drug Screen. Data for the mec2-1 strain (AID 157); conditions: S. cerevisiae mec2-1 strain, at 50.0 µM, active compounds read high
Outline: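 Yeast mec2-1 mutant treated with compound. Readout: growth inhibition vs vehicle controls.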

[3] = NCI Yeast Anticancer Drug Screen. Data for the sgs1 mgt1 strain (AID 161);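 further: 0% = growth of cultures given vehicle only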; conditions: S. cerevisiae sgs1 mgt1 strain, at 50.0 µM, active compounds read high
Outline: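 Read-out: growth inhibition vs vehicle controls. Cells: mutant yeast strain deficient in DNA damage repair.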

[4] = NCI Yeast Anticancer Drug Screen. Data for the cln2 rad14 strain (AID 165);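 further: 0% = growth equal to vehicle treated cultures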; conditions: S. cerevisiae cln2 rad14 strain, at 50.0 µM, active compounds read high
Outline: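 cln2 rad14 yeast strain; compound exposure; growth inhibition read vs vehicle controls.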

[5] = NCI Yeast Anticancer Drug Screen. Data for the bub3 strain (AID 167); conditions: S. cerevisiae bub3 mutant strain, at 50.0 µM, active compounds read high
Outline: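 Growth of a checkpoint-deficient yeast mutant is measured after compound exposure. Values represent inhibition relative to vehicle.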

[6] = NCI Yeast Anticancer Drug Screen. Data for the mlh1 rad18 strain (AID 175); conditions: S. cerevisiae mlh1 rad18 strain growth inhibition; at 50.0 µM; active compounds read high
Outline: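 Yeast w/ defined DNA-repair lesions; compound exposure; growth vs vehicle controls → % inhibition.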

Compound | growth inhibition [1] | growth inhibition [2] | growth inhibition [3] | growth inhibition [4] | growth inhibition [5] | growth inhibition [6]
CCOc1ccc2cc3c(nc2n1)[nH]c1ccccc13 | -27.4% | 4.15% | -0.3% | -16.1% | 8.25% | 11.1%
Cc1nc2cc(N)c(F)cc2[nH]1 | -14.6% | -6.95% | 21.4% | 12.8% | 16.4% | -0.1%
O=C(C1SCCCS1)N(O)c1ccccc1OCc1ccccc1 | -3.85% | -37.6% | -22.8% | -14.5% | 0.95% | -19.8%
O=C1C2Nc3ccccc3N=C2OC1c1cccc([N+](=O)[O-])c1 (stereo not given) | 16.3% | 15.6% | 22.9% | 16.9% | 20.6% | 24.2%
COC(=O)C1(CC(=O)c2ccc(Cl)cc2Cl)NC(=S)NC(=O)C1C#N (stereo not given) | 19.4% | 9.05% | -8.2% | 16.2% | 4.45% | 18.8%
COC(=O)C1C(=O)CC2CCCCC21 (stereo not given) | 2.75% | -19.6% | -13.9% | 20.6% | -22.3% | 16.8%
Cc1cc2c(C)nn(Cc3ccccc3)c2c(C(=O)O)c1C | 10.6% | 7.05% | 1.15% | 2.95% | 9.95% | 26.8%
CC(=O)OCC(OC(C)=O)C(OC(C)=O)C(/C=C/[N+](=O)[O-])OC(C)=O (stereo not given) | 9.9% | 3.65% | 2.4% | -24.6% | -3.4% | -2.05%
COC1OC(COS(=O)(=O)c2ccc(C)cc2)C(N(C)C(C)=O)C1OS(=O)(=O)c1ccc(C)cc1 (stereo not given) | 8.65% | -8.3% | 16.6% | -2.3% | 2.3% | 0.65%
O=C(CC(O)(C(F)(F)F)C(F)(F)F)c1ccc(Cl)c([N+](=O)[O-])c1 | 97.2% (active) | 99.2% (active) | 99.1% (active) | 96.6% (active) | 97.7% (active) | 98.8% (active)
COC(=O)CCC1CCC(CC2CCC(CCC(=O)OC)CC2)CC1 (stereo not given) | -20.1% | -6.95% | -6.65% | -26% | -9.7% | -4.25%
N#Cc1[nH]c(=S)[nH]c1N | 4.1% | -7.85% | 2.6% | 6.05% | 11.8% | -40.8%
O=C1[C@H]2ON(c3ccccc3)C(c3ccc(Cl)cc3)[C@H]2C(=O)N1c1ccc(Cc2ccc(N3C(=O)[C@@H]4ON(c5ccccc5)C(c5ccc(Cl)cc5)[C@@H]4C3=O)cc2)cc1 (stereo not given in full) | 1.75% | 8.6% | 0.2% | 26.4% | 21.4% | 7.6%
CCOC(=O)c1ccc(NC(=O)CNC2CCCCC2)cc1 | -0.05% | -8.7% | -3.2% | -40.8% | 4.55% | -26.1%
CN(C)CCNC(=O)c1cccc(C(=O)Nc2ccccc2)c1[N+](=O)[O-] | 13.7% | -12.6% | -7.7% | 20.4% | -9.95% | -41.6%
c1ccc2c(c1)c1ccccc1c1c3ccccc3c3ccccc3c21 | -10.9% | -14.6% | -1.05% | -18.6% | 0.65% | -20.1%
CC1C(=O)OC(C)(C)C1(C)C (stereo not given) | 22.4% | -16.3% | 4.75% | -41.6% | 0.2% | -10.4%
O=C(/C=C/c1ccncc1)c1ccccc1 | 0.4% | -9.3% | -1.85% | 11.9% | -12.9% | 1.75%
O=C1CCCC/C(=C/c2ccccc2)N1 | 4.45% | -7.2% | -6.7% | 12.8% | -21.8% | 7.85%
CN(C)c1ccc(C(=O)O)cc1 | -0.75% | 11.3% | -20.4% | -28.8% | -17.6% | -16.3%
